Several values for one entry are separate records, joined by “and”; a condition that tells them apart may be missing. Equal values may be shown once. Unmarked numbers belong to inactive results. Records with an inconclusive call do not appear. Entries that show only a call come without a potency. Activity calls are given as the source filed them. Unless noted, the call rests on the fitted dose curve; in most records, active means well fitted curve in the direction sought with a large enough effect; inconclusive means small, poorly fitted or top-dose-only effect, or another doubt; inactive means no such curve, though single readings can be large; an effect the other way counts as inactive or inconclusive.
How the values were obtained:
[1] = Cell Viability - N2a (AID 540); details: N2a mouse neuroblastoma cell viability; activity change, negative = cytotoxicity: at 92.2 µM (top of the series);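 further: cells exposed to compound for 40 h at 37 °C; nearly all actives have a fitted effect of over 45% in size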
How it was run: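 In this qHTS cytotoxicity screen, ATP-dependent luciferase luminescence reports viable N2a cells after a 40 hr compound exposure in complete culture medium. Potencies are AC50 values from standard Hill equation fits.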

[2] = Cell Viability - Renal Proximal Tubule (AID 545); details: renal proximal tubule cells viability, primary cells of rat origin; at 91.7 µM (top of the series);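 further: cells exposed to compound for 40 hours; nearly all actives have a fitted effect of over 40% in size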
How it was run: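 Rat kidney proximal tubule cells, freshly isolated; 1000 cells/well, 5 hr settle, compound 40 hr 37 °C. CellTiter-Glo 20 min RT, luminescence read. AC50 by standard Hill fit.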

[3] = Cellular Toxicity (caspase-3) Jurkat (AID 655); details: Jurkat caspase-3 activation, luminescence, DMSO = 0%, tamoxifen = 100%; at 92.2 µM (top of the series);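 further: cells exposed to compound for 16 h at 37 °C before reading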
How it was run: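 Luminescent caspase-3/7 readout (aminoluciferin substrate cleavage) in human T-cell leukemia Jurkat cells after 16 hr compound exposure. Concentration-response normalized to DMSO and 100 uM tamoxifen; AC50 by standard Hill equation.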

[4] = MultiTox-Fluor Cytotoxicity Assay - LYMP1-002 - Live Cells (AID 955); further: potency means the concentration at half of the fitted maximal effect
How it was run: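 In this qHTS viability format, lymphoblastoid cells (LYMP1-002, human) received compound for 16 hr at 37 C. Fluorogenic GF-AFC cleavage by viable cells was detected at 405/510 nm after 1 h at room temperature.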

[5] = MultiTox-Fluor Cytotoxicity Assay - LYMP1-003 - Dead Cells (AID 961); further: nearly all actives have a fitted effect of over 70% in size; further: potency means the concentration at half of the fitted maximal effect
How it was run: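 LYMP1-003 human lymphoblastoid cells (2500/well) exposed to compound 16 h at 37 C in complete medium; dead-cell protease read with bis-AAF-R110 fluorescence (Ex/Em 485/520) after 60 min at room temperature. Normalized to DMSO and 15 uM tetraoctylammonium bromide; AC50 from Hill fit.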

[6] = Cell Viability - LYMP1-003 - Assay at 24 hr (AID 963); further: potency means the concentration at half of the fitted maximal effect
How it was run: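 The lymphoblastoid line was treated with titrated compounds for 24 hours, and viable cell number estimated from luciferase-based ATP luminescence.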

[7] = Cell Viability - LYMP2-003 (AID 965);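 further: cells exposed to compounds for 24 h before reading; nearly all actives have a fitted effect of over 50% in size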; further: potency means the concentration at half of the fitted maximal effect
How it was run: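 CellTiter-Glo luminescence (cellular ATP) after 24 h compound exposure at 37 C in complete medium; 2500 cells/well, 5 h settling beforehand. Concentration-response fitted to standard Hill equation for AC50. Tetraoctylammonium bromide served as positive control.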

[8] = Cell Viability - LYMP2-009 (AID 968); further: nearly all actives have a fitted effect of over 55% in size; further: potency means the concentration at half of the fitted maximal effect
[9] = Cell Viability - LYMP2-015 (AID 971); further: nearly all actives have a fitted effect of over 55% in size; further: potency means the concentration at half of the fitted maximal effect
How it was run: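 AC50 values reflect Hill-model fits of ATP-based luminescence (CellTiter-Glo) from a human lymphoblastoid line, 2500 cells/well, treated 24 hr at 37 C.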

[10] = Cell Viability - LYMP2-019 (AID 973); further: nearly all actives have a fitted effect of over 55% in size; further: potency means the concentration at half of the fitted maximal effect
How it was run: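 AC50 values come from Hill-equation modelling of qHTS concentration-response curves, where viability is measured as luciferase-based ATP luminescence in the lymphoblastoid line after 24 hr compound exposure in complete culture medium.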

[11] = Cell Viability - LYMP2-021 (AID 974);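 further: compound exposure lasts 24 hours at 37 °C; nearly all actives have a fitted effect of over 55% in size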; further: potency means the concentration at half of the fitted maximal effect
How it was run: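 In qHTS format, compounds are tested against 2500 lymphoblastoid cells per well for 24 h; viable cell number is inferred from ATP-driven luciferase light, and Hill-equation fitting yields AC50 values.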

[12] = Cell Viability - LYMP2-025 (AID 976); further: potency means the concentration at half of the fitted maximal effect
How it was run: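 Luminescent ATP readout after 24 hr treatment of a human lymphoblastoid line (LYMP2-025, 2500 cells/well, 37 C). Reagent developed 30 min at room temperature; AC50 fitted with the Hill equation.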

[13] = Cell Viability - LYMP2-002 (AID 977); further: potency means the concentration at half of the fitted maximal effect
How it was run: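 Human lymphoblastoid cells, 2500/well, complete medium; 5 h 37 C settle; compound 24 h 37 C; CellTiter-Glo, 30 min RT; luminescence. Decrease in ATP = cytotoxicity; AC50 via Hill equation.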

[14] = Cell Viability - LYMP2-006 (AID 978); further: nearly all actives have a fitted effect of over 60% in size; further: potency means the concentration at half of the fitted maximal effect
How it was run: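 qHTS, 1536-well; 2500 cells/well, 5 hr 37 C; cpd 24 hr 37 C; CellTiter-Glo 30 min RT; luminescence. Tetraoctylammonium bromide pos. ctrl. AC50 via Hill eqn.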

[15] = Cell Viability - LYMP2-008 (AID 980); further: nearly all actives have a fitted effect of over 60% in size; further: potency means the concentration at half of the fitted maximal effect
How it was run: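 Measured: ATP-dependent luminescence, proportional to viable cell number, in human lymphoblastoid cells treated 24 hr with compound in complete culture medium. Values are AC50s from Hill-equation modelling of qHTS titrations.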

[16] = Cell Viability - LYMP2-016 (AID 984); further: potency means the concentration at half of the fitted maximal effect
How it was run: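 qHTS, 1536-well: 2500 LYMP2-016 cells/well, 5 hr 37 C, compound added, 24 hr 37 C, CellTiter-Glo 30 min RT, luminescence. Tetraoctylammonium bromide positive control. AC50 via Hill fit.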

[17] = Cell Viability - LYMP1-002 - Assay at 40 hr (AID 994); further: nearly all actives have a fitted effect of over 60% in size; further: potency means the concentration at half of the fitted maximal effect
How it was run: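 Concentration-dependent ATP loss after 40 hr treatment at 37 C defined toxicity; AC50 values were obtained by fitting the standard Hill equation.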

[18] = biological target: Voltage-gated inwardly rectifying potassium channel KCNH2 (Homo sapiens) (UniProt Q12809); assay: qHTS Assay for Small Molecule Inhibitors of the Human hERG Channel Activity (AID 588834);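 further: top concentration of the series differs between compounds; lower thallium flux fluorescence means stronger hERG block; nearly all actives have a fitted effect of over 50% in size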
How it was run: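 Thallium-flux (FluxOR) read-out on FDSS: fluorescence read 10 s before and 2 min after stimulation buffer. hERG-BacMam-transduced U2OS cells, compound exposure about 10 min. AC50 by standard Hill equation.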

[19] = qHTS assay for small molecule agonists of the antioxidant response element (ARE) signaling pathway measured by Nrf2-dependant transcriptional activity (AID 720636; active means well fitted curve in the direction sought with a large enough effect in the repeat runs; an effect the other way counts as inactive or inconclusive; further: potency means the concentration at half of the fitted maximal effect)
How it was run: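 ARE-luc HepG2 cells carrying an Nrf2-responsive luciferase reporter, in medium with 1% dialyzed FBS, exposed to compound for 16 hr at 37 C, 5% CO2. Luminescence read 30 min after ONE-Glo addition.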

[20] = biological target: Thyroid hormone receptor beta (Homo sapiens) (UniProt P10828); assay: qHTS assay for small molecule agonists of thyroid hormone receptor beta signaling (AID 588545; calls by dose curve)
How it was run: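 In this cell-based screen, titrated compounds act on HEK 293 cells held in medium with 2% charcoal/dextran FBS, NEAA and pyruvate for 18 hrs at 37 C. Responses are expressed relative to T3 (10 nM) as 100% and basal DMSO as 0%.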

Voltage-gated inwardly rectifying potassium channel KCNH2 (Homo sapiens), sequence (Q12809 whole entry, looked up): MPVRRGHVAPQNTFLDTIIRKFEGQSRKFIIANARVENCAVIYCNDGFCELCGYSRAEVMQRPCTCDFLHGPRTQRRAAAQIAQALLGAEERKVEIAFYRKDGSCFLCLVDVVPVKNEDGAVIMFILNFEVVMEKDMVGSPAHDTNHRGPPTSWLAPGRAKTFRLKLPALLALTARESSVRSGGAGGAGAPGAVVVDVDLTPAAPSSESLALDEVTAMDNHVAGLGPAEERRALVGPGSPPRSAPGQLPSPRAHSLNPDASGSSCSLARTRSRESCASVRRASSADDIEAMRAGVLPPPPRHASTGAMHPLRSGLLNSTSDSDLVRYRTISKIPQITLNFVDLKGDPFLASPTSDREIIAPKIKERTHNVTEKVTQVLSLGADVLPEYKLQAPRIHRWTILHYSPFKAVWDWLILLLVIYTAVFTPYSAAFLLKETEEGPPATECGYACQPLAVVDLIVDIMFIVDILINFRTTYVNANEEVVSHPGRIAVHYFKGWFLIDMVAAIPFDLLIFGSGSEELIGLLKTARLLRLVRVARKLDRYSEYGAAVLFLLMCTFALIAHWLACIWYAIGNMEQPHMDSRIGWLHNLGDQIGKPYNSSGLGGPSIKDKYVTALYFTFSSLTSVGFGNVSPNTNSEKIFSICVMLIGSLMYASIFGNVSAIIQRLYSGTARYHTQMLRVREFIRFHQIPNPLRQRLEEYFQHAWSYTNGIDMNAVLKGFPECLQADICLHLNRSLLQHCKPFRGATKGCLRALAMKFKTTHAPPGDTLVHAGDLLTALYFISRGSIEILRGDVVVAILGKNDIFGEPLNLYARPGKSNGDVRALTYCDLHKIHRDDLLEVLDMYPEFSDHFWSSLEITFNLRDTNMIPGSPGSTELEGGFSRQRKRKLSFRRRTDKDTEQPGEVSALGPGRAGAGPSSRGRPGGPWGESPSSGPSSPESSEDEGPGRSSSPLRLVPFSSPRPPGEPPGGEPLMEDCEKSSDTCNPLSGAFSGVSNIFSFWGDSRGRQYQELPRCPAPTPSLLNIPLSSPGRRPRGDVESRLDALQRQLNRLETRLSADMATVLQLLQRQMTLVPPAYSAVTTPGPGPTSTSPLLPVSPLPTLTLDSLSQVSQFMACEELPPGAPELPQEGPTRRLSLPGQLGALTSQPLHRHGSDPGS
Thyroid hormone receptor beta (Homo sapiens), sequence (P10828 whole entry, looked up): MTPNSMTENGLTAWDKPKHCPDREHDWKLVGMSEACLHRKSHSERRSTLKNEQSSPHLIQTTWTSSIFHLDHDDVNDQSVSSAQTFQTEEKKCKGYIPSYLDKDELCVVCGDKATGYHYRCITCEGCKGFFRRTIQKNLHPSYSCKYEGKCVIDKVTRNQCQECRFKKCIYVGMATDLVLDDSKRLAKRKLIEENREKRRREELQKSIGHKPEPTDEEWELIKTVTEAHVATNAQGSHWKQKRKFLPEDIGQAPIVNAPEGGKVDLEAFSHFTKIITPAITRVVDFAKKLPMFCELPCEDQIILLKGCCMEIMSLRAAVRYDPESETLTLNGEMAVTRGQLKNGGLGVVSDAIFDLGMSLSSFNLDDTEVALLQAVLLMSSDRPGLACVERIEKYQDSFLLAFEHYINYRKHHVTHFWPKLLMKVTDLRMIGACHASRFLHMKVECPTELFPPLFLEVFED

| SMILES | activity change, negative = cytotoxicity [1] | activity change, negative = cytotoxicity [2] | caspase-3 activation [3] [%] | Potency [4] | Potency [5] | Potency [6] | Potency [7] | Potency [8] | Potency [9] | Potency [10] | Potency [11] | Potency [12] | Potency [13] | Potency [14] | Potency [15] | Potency [16] | Potency [17] | Potency [18] | Potency [19] | outcome [20] |
| --- | --- | --- | --- | --- | --- | --- | --- | --- | --- | --- | --- | --- | --- | --- | --- | --- | --- | --- | --- | --- |
| OCCNCCO | 6.19% | -1.22% | 2.36 | inactive | inactive | inactive | inactive | inactive | inactive | inactive | inactive | inactive | inactive | inactive | inactive | inactive | inactive | inactive | inactive |  |
| C=CCOC(=O)c1ccccc1C(=O)OCC=C | -8.09% | -7.06% | -1.58 | inactive | inactive | inactive | inactive | inactive | inactive | inactive | inactive | inactive | inactive | inactive | inactive | inactive | inactive | inactive | inactive | inactive |
| Clc1cc(Cl)c(Cl)cc1Cl | 2.22% | -8.1% | 2.8 | inactive | inactive | inactive | inactive | inactive | inactive | inactive | inactive | inactive | inactive | inactive | inactive | inactive | inactive | inactive | inactive | inactive |
| CCCCCCCCOC(=O)c1cc(O)c(O)c(O)c1 |  |  |  |  |  |  |  |  |  |  |  |  |  |  |  |  |  |  | inactive | inactive |
| O=[N+]([O-])c1cccc(Cl)c1Cl | -3.99% | -2.04% | 1.08 | inactive | inactive | inactive | inactive | inactive | inactive | inactive | inactive | inactive | inactive | inactive | inactive | inactive | inactive |  | inactive |  |
| C=CC(=O)OCCOCCOCCOCCOC(=O)C=C | -110% (active) and -111% (active) | -95.5% (active) and -108% (active) |  | 12.6 µM (active) and 15.8 µM (active) | 20 µM (active) and 25.1 µM (active) | 31.6 µM (active) and 39.8 µM (active) | 12.6 µM (active) and 15.8 µM (active) | 15.8 µM (active) | 25.1 µM (active) and 20 µM (active) | 25.1 µM (active) and 31.6 µM (active) | 15.8 µM (active) | 25.1 µM (active) | 15.8 µM (active) and 25.1 µM (active) | 25.1 µM (active) | 25.1 µM (active) | 20 µM (active) and 15.8 µM (active) | 20 µM (active) and 25.1 µM (active) | inactive | 66.8 µM (active) | inactive |
| C=Cc1ccccc1Cl | 1.46% | -4.37% | -1.24 | inactive | inactive | inactive | inactive | inactive | inactive | inactive | inactive | inactive | inactive | inactive | inactive | inactive | inactive | inactive | inactive | inactive |
| COCC(=O)O | 3.33% | -6.52% | 0.941 | inactive | inactive | inactive | inactive | inactive | inactive | inactive | inactive | inactive | inactive | inactive | inactive | inactive | inactive | inactive | inactive | inactive |

Reference: PubChem BioAssay (NCATS)
